Laboratory results as given in PubChem BioAssay (NCATS).
Results filed as inconclusive are left out. Unmarked numbers belong to inactive results. Active and inactive are the calls of the source. The call rests on the fitted dose curve; in most records, active means well fitted inhibition curve with a large enough effect; inconclusive means small, poorly fitted or top-dose-only effect; inactive means no such curve, though single readings can be large or run the other way.

test: BET inhibitor-based combinations targeting novel dependencies in MECOM-rearranged (r) AML: SET-2 cell line (AID 2202231); conditions: SET-2 AML cells viability, CellTiter-Glo luminescence, 48 h; viability: active compounds read low, series mostly up to about 46 µM; further: nearly all actives have a fitted effect of over 35% in size
Text: Ecotropic viral insertion site 1 (EVI1) is located on chromosome 3q26.2 as part of the MECOM (MDS and EVI1 complex) locus. Under normal hematopoiesis, EVI1 is a regulator of hematopoietic stem cell maintenance and self-renewal and EVI1 levels decrease as the cells differentiate. In approximately 5-10% of de novo acute myeloid leukemia (AML) EVI1 is aberrantly expressed, including Chromosomal inv(3)(q21;q26.2) or t(3;3)(q21;q26.2) alterations (MECOM-r) that account for about 50% of AML with EVI1 overexpression 31. AMLs with high levels of EVI1 have a poor prognosis and an overall survival time averaging between 10-14 months. EVI1 overexpression confers resistance in leukemia cells, highlighting the need to develop new targeted therapies for EVI1 overexpressing AMLs.
Here, we performed an unbiased chemical drug screening by evaluating the single agent activity of a collection of 2,480 oncology-focused, approved and investigational drugs (NCATS Mechanism Interrogation Plates, MIPE v5.0) against a panel of seven AML cell lines. These included four MECOM-r cell-lines (AML-191, AML-194, UCSD-AML1 and HNT-34) and three non-MECOM-r AMLs (MV4-11, OCI-AML3 and SET-2). Exploiting the mechanistic redundancy built in the library, we identified target-level sensitivities in MECOM-r AML cells and relative activity as compared to other AML subtypes.
A collection of 2480 mechanistically annotated dugs (MIPE v5.0) was used to screen four 3q26.2 rearranged AML cell lines and three non-3q26.2 rearranged AML cell lines. This library purposely exploits redundancy by including multiple inhibitors of key onco-targets, while simultaneously encompassing mechanistic diversity, targeting more than 800 distinct mechanisms of action. Briefly, cells were seeded in 5 uL of growth media using a Multidrop Combi dispenser into 1536 well white polystyrene tissue culture treated plates (Corning) at a density of 500cells/well. For each cell-line, for each of the 2480 drugs in MIPE v5.0 library, an 11-point dose curve was generated via a 1536 pin-tool. Plates were incubated for 48 hr at standard incubator conditions, covered by a stainless steel gasketed lid to prevent evaporation. Cell viability was determined by luminescence based, Cell Titer Glo assay (Promega). In detail, 3 uL of Cell Titer Glo were added to each well and plates were incubated at room temperature for 15 min with a stainless-steel lid in place. Luminescence readings were taken using a Viewlux (PerkinElmer) with a 2 s exposure time per plate. Compound dose-response curves were normalized to DMSO and empty well controls on each plate. Quantitative drug activity data from dose-response curves was determined utilizing area Under the Curve (AUC) and Z-transformed AUC (Z-AUC, a mean-centering transformation applied to each individual cell-line screened).
Potency means the concentration at half of the fitted maximal effect.

SMILES	viability [%]	Potency
C/C(O)=C(\C#N)C(=O)Nc1cc(Br)ccc1Br	90	–
CC1(C)CC[C@]2(NC(=O)C(C)(F)F)CC[C@]3(C)[C@H](C(=O)C=C4[C@@]5(C)C=C(C#N)C(=O)C(C)(C)[C@@H]5CC[C@]43C)[C@@H]2C1	–	1660 nM (active)
COC1(CS(=O)c2ccccc2)CCN(CCc2c[nH]c3ccc(F)cc23)CC1 (stereo not given)	110	–
CCN1C[C@]2(OC(=O)c3ccccc3NC(C)=O)CC[C@H](OC)[C@@]34[C@H]5CC6[C@@H](OC)C[C@](O)(C(C[C@@H]23)[C@@H]14)[C@@]5(O)[C@@H]6OC	104	–
CN(C)CCN(C)CCc1ccc(Cl)c(Cl)c1	103	–
N#CC(O[C@@H]1O[C@H](CO[C@@H]2O[C@H](CO)[C@@H](O)[C@H](O)[C@H]2O)[C@@H](O)[C@H](O)[C@H]1O)c1ccccc1 (stereo not given in full)	93.9	–
CC(NC(C)(C)C)C(=O)c1cccc(Cl)c1 (stereo not given)	111	–
CC(C)(O)C(=O)Nc1ccc([N+](=O)[O-])c(C(F)(F)F)c1	–	23500 nM (active)
O=C(N[C@@H](COc1ccc2[nH]c(=O)[nH]c2c1)c1ccccc1)c1cccn(Cc2ccc(F)c(F)c2)c1=O	94	–
CCOC(=O)Nc1ccc(NCc2ccc(F)cc2)cc1N	102	–
C[C@]12CCC(=O)C(O)=C1CC[C@@H]1[C@@H]2CC[C@]2(C)C(=O)CC[C@@H]12	97.8	–
CCOP(=O)(OCC)C(C)NC(=O)N(CCCl)N=O (stereo not given)	106	–
CC(C)(O)/C=C\C(=O)[C@](C)(O)[C@H]1[C@H](O)C[C@]2(C)[C@@H]3CC=C4[C@@H](C=C(O)C(=O)C4(C)C)[C@]3(C)C(=O)C[C@@]12C	–	1660 nM (active)
CC(C)C[C@H](CN)CC(=O)O	113	–
CC(C)(NC(=O)O[C@@H]1CN2CCC1CC2)c1csc(-c2ccc(F)cc2)n1	91.1	–
O=c1[nH]c2ccccc2n1CCCN1CCC(n2c(=O)[nH]c3cc(Cl)ccc32)CC1	95.9	–
CN1C(=O)COc2c(C(=O)NC3CN4CCC3CC4)cc(Cl)cc21 (stereo not given)	95.7	–
CC1=C(O)C(=O)C=C2C1=CC=C1[C@@]2(C)CC[C@@]2(C)[C@@H]3C[C@](C)(C(=O)O)CC[C@]3(C)CC[C@]12C	–	934 nM (active)
COC12C(COC(N)=O)C3=C(C(=O)C(C)=C(N)C3=O)N1CC1C2N1C (stereo not given)	107	–
C[C@]12CC[C@H]3[C@@H](CCC4=CC(=O)CC[C@@]43C)[C@H]1CC[C@H]2OC(=O)CCC1CCCC1	96.4	–

SMILES	viability [%]	Potency
C[C@H]1CCC/C=C/C2C[C@H](O)C[C@H]2[C@H](O)/C=C/C(=O)O1 (stereo not given in full)	–	332 nM (active)
Cc1ccccc1-n1c(Cn2ncc3c(N)ncnc32)nc2cccc(C)c2c1=O	112	–
CC1(C)C(=O)N(c2ccc(C#N)c(C(F)(F)F)c2)C(=S)N1Cc1ccc(-c2cn[nH]n2)cc1	–	16600 nM (active)
O=C1C=CC[C@@H]2[C@H]3CCCN4CCC[C@@H](CN12)[C@@H]34	108	–
COC(=O)[C@@]12OC[C@]34[C@H]([C@@H](O)[C@@H]1O)[C@@]1(C)CC(=O)C(O)=C(C)[C@@H]1C[C@H]3OC(=O)[C@H](OC(=O)/C=C(\C)C(C)C)[C@@H]24	–	26.3 nM (active)
C=C(C)[C@H]1Cc2c(ccc3c2O[C@@H]2COc4cc(OC)c(OC)cc4[C@@H]2C3=O)O1	–	1180 nM (active)
C[C@@H](C1CC[C@@]2(O)C3=CC(=O)[C@@H]4C[C@@H](O)[C@@H](O)C[C@]4(C)[C@H]3CC[C@]12C)[C@H](O)CCC(C)(C)O (stereo not given in full)	104	–
CN(C)[C@@H]1C(=O)C(C(N)=O)=C(O)[C@@]2(O)C(=O)C3=C(O)c4c(O)cccc4[C@@](C)(O)[C@H]3[C@H](O)[C@@H]12	103	–
Cn1cc(C2=C(c3cn(C4CCN(Cc5ccccn5)CC4)c4ccccc34)C(=O)NC2=O)c2ccccc21	103	–
CC(=O)Nc1ccc(OC[C@](C)(O)C(=O)Nc2ccc([N+](=O)[O-])c(C(F)(F)F)c2)cc1	114	–
C=C[C@H]1CN2CCC1C[C@@H]2[C@@H](O)c1ccnc2ccccc12 (stereo not given in full)	98.5	–
COC[C@H]1OC(=O)c2coc3c2[C@@]1(C)C1=C(C3=O)C2CCC(=O)[C@@]2(C)C[C@H]1OC(C)=O (stereo not given in full)	–	18600 nM (active)
O=c1cccc2n1CC1CNC[C@H]2C1	119	–
N[C@@H](Cc1ccc(N(CCCl)CCCl)cc1)C(=O)O	–	4680 nM (active)
NC(=O)[C@@H](CC1CC1)[C@@H](CCC(F)(F)F)C(=O)N[C@H]1N=C(c2ccccc2)c2cccc(F)c2NC1=O	117	–
Cc1c(N)nc([C@H](CC(N)=O)NC[C@@H](N)C(N)=O)nc1C(=O)N[C@H](C(=O)N[C@@H](C)[C@H](O)[C@@H](C)C(=O)N[C@@H](C(=O)NCCc1nc(-c2nc(C(=O)NCCC[S+](C)C)cs2)cs1)[C@@H](C)O)C(O[C@H]1O[C@H](CO)[C@H](O)[C@@H](O)[C@H]1O[C@H]1O[C@H](CO)[C@@H](O)[C@H](OC(N)=O)[C@@H]1O)c1cnc[nH]1 (stereo not given in full)	100	–
O=C(O)CNC(=O)C1C(=O)N(C2CCCCC2)C(=O)N(C2CCCCC2)C1=O	114	–
CC(C)CC(N(C)C)C1(c2ccc(Cl)cc2)CCC1 (stereo not given)	99.9	–
Cc1sc2c(c1C)C(c1ccc(Cl)cc1)=NC(CC(N)=O)c1nnc(C)n1-2 (stereo not given)	–	263 nM (active)
COc1ccc(C(=O)c2c(C)n(CCN3CCOCC3)c3cc(I)ccc23)cc1	–	13200 nM (active)
